The values below come from PubChem BioAssay.

Structures are written as SMILES. Unmarked numbers belong to inactive results. The source made the active and inactive calls.

Sequence of Luciferin 4-monooxygenase (Photinus pyralis) (P08659 whole entry, looked up): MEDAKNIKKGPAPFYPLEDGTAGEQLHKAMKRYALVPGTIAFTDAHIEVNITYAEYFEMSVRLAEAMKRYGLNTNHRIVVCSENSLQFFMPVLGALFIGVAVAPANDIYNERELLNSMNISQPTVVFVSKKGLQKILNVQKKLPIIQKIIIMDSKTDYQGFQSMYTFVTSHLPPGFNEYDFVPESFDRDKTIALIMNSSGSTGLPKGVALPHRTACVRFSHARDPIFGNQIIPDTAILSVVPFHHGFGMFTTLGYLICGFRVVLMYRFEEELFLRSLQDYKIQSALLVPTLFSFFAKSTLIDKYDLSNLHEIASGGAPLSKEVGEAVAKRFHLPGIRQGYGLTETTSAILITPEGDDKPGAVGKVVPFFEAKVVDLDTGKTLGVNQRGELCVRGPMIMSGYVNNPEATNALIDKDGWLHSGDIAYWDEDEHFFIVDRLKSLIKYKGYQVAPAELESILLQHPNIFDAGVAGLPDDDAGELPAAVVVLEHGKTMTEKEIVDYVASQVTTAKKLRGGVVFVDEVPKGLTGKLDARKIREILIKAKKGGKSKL

This test concerns the target Luciferin 4-monooxygenase (Photinus pyralis) (UniProt P08659). The test can be described thus: inhibition of purified Photinus pyralis luciferase – biochemical, luminescence, purified enzyme, 2006 set, primary screen (AID 1141).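 Note: cell-free assay with purified firefly luciferase at 100 ng per well in PBS; test concentration not given here.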 The note with it: purified firefly luciferase, SteadyGlo luminescence, 30 min; higher = more signal, called active from +8 up or from −8 down.
As for `C=C(COC)C(=O)CC[C@@H](OC(=O)c1cccnc1)c1ccccc1OCCO`, the z-score is -5.44. As to `CC1CC/C=C\[C@H]2OC34C=CCN(CCN5CCOCC5)C(=O)[C@H]3N(C(C)CO)C(=O)[C@@H]4C2C(=O)O1` (stereo partly specified), the z-score was -1.39. Regarding `[N-]=[N+]=NCc1ccccc1[C@H]1OC(c2ccc(OCCCO)cc2)=N[C@@]1(CCS(=O)(=O)c1ccccc1)C(=O)NCc1ccccc1`, the z-score is -1.41.

Take `COc1ccc([Si](C)(C)[C@H]2[C@H](CCO)O[C@@]3(C(=O)N(Cc4ccc(N5C(=O)c6ccccc6Oc6ccccc65)cc4)c4ccccc43)[C@@H]2C)cc1`: the z-score is -0.652. With `O=C(NCC(O)CO)[C@@]1(CCS(=O)(=O)c2ccccc2)COC(c2ccc(OCCCO)cc2)=N1` (stereo partly specified) the figure was 0.405. With `C=CCC(OC(C)=O)[C@@H]1[C@@H](N(Cc2cccc3ccccc23)C(=O)Cc2ccc(F)cc2)c2cc(OCCCO)ccc2N1C(=O)c1ccc(-c2ccccc2)cc1` (stereo partly specified) the figure was -0.403; with `C=CCNC(=O)[C@@H]1[C@H]2C(=O)O[C@H](c3ccccc3)[C@H](c3ccccc3)N2[C@H](c2ccc(O)cc2)[C@@]12C(=O)N(C(=O)OCCOC)c1ccc(C#CCCO)cc12`, -0.52. On to `C=CCNC(=O)[C@@H]1[C@H]2C(=O)O[C@H](c3ccccc3)[C@H](c3ccccc3)N2[C@H](c2ccc(OCCO)cc2)[C@@]12C(=O)N(C(=O)OCCOC)c1ccc(C#CCCO)cc12`, for which the z-score was -11.1 (active).

Take `C=CCOC(=O)[C@H]1[C@@H]2C(=O)O[C@@H](c3ccccc3)[C@@H](c3ccccc3)N2[C@@H](c2ccc(OCCOC(=O)[C@H]3C[C@H]4C(=O)N[C@@H](CCCCNC(C)=O)C(=O)N4[C@H]3c3cccc(OCCO)c3)cc2)[C@]12C(=O)Nc1ccc(I)cc12`: the z-score was -0.33. Take `COCCOC(=O)N1C(=O)[C@@]2(c3cc(C#CC4=CCCCC4)ccc31)[C@H](c1ccc(O)cc1)N1[C@H](c3ccccc3)[C@H](c3ccccc3)OC(=O)[C@H]1[C@@H]2C(=O)NC[C@H](O)c1ccccc1`: the z-score was -1.08. To `CN1C(=O)C2C=CC(C(O)c3ccc(I)cc3)N(Nc3ccccc3)C2C1=O` (stereo unspecified) belongs -0.431.
